KCNQ2 pot: KCNQ2 (rat) channel potentiation. O88943. CHO-K1 KCNQ2, FluxOR thallium flux fluorescence; hits give high values. B-score at 10 µM. 310,000 compounds, 0.54% hits. AID 2239;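 active = fluorescence ratio B-score at least 3 SD of library B-scores, with initial fluorescence B-score within 3 of them, cut at about 5.3 in these data; same plate scores as AID 2156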;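 note: B-score of peak minus minimum over baseline fluorescence ratio after K+ and Tl+ stimulus; positive B-score means potentiation of KCNQ2 with more thallium influx and brighter signal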
Target sequence (O88943 whole entry, looked up): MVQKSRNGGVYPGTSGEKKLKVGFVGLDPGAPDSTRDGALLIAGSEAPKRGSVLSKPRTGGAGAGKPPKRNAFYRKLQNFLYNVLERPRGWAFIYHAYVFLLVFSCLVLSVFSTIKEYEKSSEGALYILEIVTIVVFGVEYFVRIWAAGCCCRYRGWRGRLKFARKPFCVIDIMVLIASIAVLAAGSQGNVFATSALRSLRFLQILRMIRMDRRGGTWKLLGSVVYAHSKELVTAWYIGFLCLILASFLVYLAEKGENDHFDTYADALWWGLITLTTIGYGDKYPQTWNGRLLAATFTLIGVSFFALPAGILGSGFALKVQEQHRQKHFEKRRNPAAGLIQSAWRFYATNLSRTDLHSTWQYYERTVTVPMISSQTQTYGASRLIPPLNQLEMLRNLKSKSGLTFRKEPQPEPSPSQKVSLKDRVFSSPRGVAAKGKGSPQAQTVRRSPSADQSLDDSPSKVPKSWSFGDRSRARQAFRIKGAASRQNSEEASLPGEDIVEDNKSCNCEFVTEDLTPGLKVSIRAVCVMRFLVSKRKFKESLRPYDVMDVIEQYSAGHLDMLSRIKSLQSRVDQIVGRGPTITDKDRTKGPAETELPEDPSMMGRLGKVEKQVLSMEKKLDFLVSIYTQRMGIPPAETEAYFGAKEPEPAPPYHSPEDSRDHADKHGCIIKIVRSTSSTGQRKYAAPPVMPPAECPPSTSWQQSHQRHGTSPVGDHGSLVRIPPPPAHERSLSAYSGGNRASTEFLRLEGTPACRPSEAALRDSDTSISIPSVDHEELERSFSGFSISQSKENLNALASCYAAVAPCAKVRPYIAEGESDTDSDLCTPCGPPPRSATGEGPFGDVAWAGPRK
KCNQ2 block: blocks the rat KCNQ2 potassium channel; O88943; CHO-K1 KCNQ2, FluxOR thallium flux, 20 min; hits give low values; B-score at 10 µM; 310,000 compounds, 1.1% hits;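 active = fluorescence ratio B-score at most minus 3 library SDs, with starting brightness B-score within 2 library SDs, cut at about -5.5 in these data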
Each line names hits and unclear results; the compound was inactive in the other large screens. Most compounds without a hit are left out; they make up all but 1.6% or so of the library.

COc1cccc(/C=N/Nc2ncnc3scc(-c4ccccc4)c23)c1OC	KCNQ2 block -6.05
CCc1cc(SC#N)cc(C)c1NC(=O)CCl	KCNQ2 pot 11
Cc1ccc(N(CC(=O)Nc2ccccc2-c2ccccc2)S(=O)(=O)c2ccccc2)cc1	KCNQ2 block -6.21
CC1CCc2sc(C(=O)NC(C)C3CCCO3)cc2C1 (stereo not drawn)	KCNQ2 block -6.08
Cc1cc(C)c(NC(=O)C2CCCO2)c(C)c1 (stereo not drawn)	none (no result: KCNQ2 pot)
Cc1[nH]c2ccc(C(=O)N3CCN(c4ccccc4Cl)CC3)cc2c1C	KCNQ2 block -6.55
O=C(CSc1ccccc1)NCc1ccccc1	none (no result: KCNQ2 pot)
Cc1nc(N)sc1-c1csc(Nc2ccc(Cl)cn2)n1	none
O=C(O)C1(P(=O)(c2ccc(Cl)cc2)c2ccc(Cl)cc2)CC1	none
CCCn1c(NCc2ccccn2)nc2ccccc21	none
CC1CCCCC1NC(=O)COC(=O)CNC(=O)c1cccc(F)c1 (stereo not drawn)	none
CC1(C)CC(=O)C(=Cc2cn(CCC#N)nc2-c2ccc(F)cc2)C(=O)C1	KCNQ2 pot 6.51
Cc1ccc(Cl)cc1NC(=S)N1CCCCCC1	none
CCOC(=O)C1(CC2CC2)CCN(Cc2ccc(C(=O)OC)cc2)CC1	none (no result: KCNQ2 pot)
Cc1cc(C)c2c(N)c(C(=O)N3CCc4ccccc4C3)sc2n1	KCNQ2 block -7.7
CCOc1cccc(-c2c(C(=O)N/N=C/c3ccc(Br)cc3)nnn2-c2nonc2N)c1	none
COC(=O)c1ccccc1NC(=O)c1ccc(COc2cccc3ccccc23)o1	KCNQ2 block -6.46
Cc1ccc(S(=O)(=O)c2cc3ccccc3nc2N)cc1	none
CCOC(=O)c1nnn(CC(=O)N2N=C(c3cc(C)ccc3C)CC2c2ccc(OC)cc2)c1C(=O)OCC (stereo not drawn)	KCNQ2 block -5.8
COc1ccc(Cn2ccnc2SCC(=O)Nc2ccccc2OC)cc1	KCNQ2 block -6.1
O=C(CN(CC1CCCO1)C(=O)CNS(=O)(=O)c1ccc(Cl)cc1)NC1CCCC1 (stereo not drawn)	none (no result: KCNQ2 pot)
COc1ccc(C2Nc3cc(OC)ccc3-n3cccc32)cc1 (stereo not drawn)	none (no result: KCNQ2 pot)
Cc1c(Cl)cccc1NC(=O)C1Cc2ccccc2CN1C(=O)c1ccccc1 (stereo not drawn)	KCNQ2 block -7.88
CC(c1nnnn1C(C)(C)C)N(Cc1cccnc1)Cc1ccccc1Cl (stereo not drawn)	none (no result: KCNQ2 pot)
COc1cc2ccccc2cc1C(=O)Nc1ccc(C)cn1	none
COc1cccc2sc3ccc(C#CC4(O)CCCCC4)cc3c(=O)c12	KCNQ2 block -6.7
Cc1ccc(CS(=O)Cc2ccc(C(=O)N3CCN(c4ccccn4)CC3)o2)cc1 (stereo not drawn)	none
Cc1c(NC(=O)CN2C(=O)NC(C)(c3ccccc3)C2=O)c(=O)n(-c2ccccc2)n1C (stereo not drawn)	none (no result: KCNQ2 pot)
COC(=O)c1cccc(NC(=S)Nc2ccccc2Cl)c1	none
COCCOc1ccc(C(F)(F)F)cc1NC(=O)c1ccc(C)cc1	none (no result: KCNQ2 pot)
Cc1cc(OC(=O)c2ccccc2C)c([N+](=O)[O-])c(=O)[nH]1	none (no result: KCNQ2 pot)
COc1ccc(S(=O)(=O)Nc2ccc(N3CCOCC3)cc2)cc1	none
O=C(Nc1ccc(OC(F)F)cc1)Nc1cccc(C(F)(F)F)c1	none (no result: KCNQ2 pot)
O=S(=O)(c1ccccc1)N1CCC(=NO)CC1	none
Cn1c(/N=C/c2c(O)ccc3ccccc23)nc2ccccc21	KCNQ2 pot 9.9
COc1ccc(NC(=O)C2CCCN2S(=O)(=O)c2cccs2)c([N+](=O)[O-])c1 (stereo not drawn)	none
Cc1nn(-c2ccccc2)c(N)c1-c1ccccc1	none (no result: KCNQ2 pot)
COC(=O)c1ccc2c(=O)n(CCN3CCOCC3)c(SCC(=O)Nc3ccccc3Cl)nc2c1	KCNQ2 block -6.2
CC(C)CCNC(=O)C(=O)Nc1ccc2c(c1)N(S(=O)(=O)c1cccs1)CCC2	none
COc1ccccc1C(CNc1nc(C(F)(F)F)nc2ccccc12)N(C)C (stereo not drawn)	none (no result: KCNQ2 pot)
CCOc1ccccc1N(CC(=O)NC1CCCC1)S(=O)(=O)c1ccc(C)cc1	none (no result: KCNQ2 pot)
NC(=O)c1ccc(Oc2ccc3c(c2)CCC3)c([N+](=O)[O-])c1	none (no result: KCNQ2 pot)
COc1ccccc1N(Cc1ccccc1)S(=O)(=O)c1cccc(C(=O)Nc2ccccn2)c1	none (no result: KCNQ2 pot)
Clc1ccc(CONc2ncnc3nonc23)c(Cl)c1	KCNQ2 pot 6.9
COc1cccc(NC(=O)c2cccc(N3C(=O)C4C5C=CC(C5)C4C3=O)c2)c1 (stereo not drawn)	none (no result: KCNQ2 pot)
CO/N=C(\Cn1ncc(NC2CCCCC2)c(Br)c1=O)c1ccc(Cl)cc1	KCNQ2 block -6.2
CCC1(CC)NC(=O)N(CC(=O)OC(C)C(=O)Nc2ccccc2OC)C1=O (stereo not drawn)	none (no result: KCNQ2 pot)
Cc1cc(=O)oc2cc3oc(=O)cc(C)c3cc12	none
Cc1cc(NC(=O)Nc2cccc(Cl)c2)n(-c2ccccc2)n1	none
COc1ccc(Cl)cc1C(=O)Nc1ccccc1N1CCN(C)CC1	none (no result: KCNQ2 pot)
Cc1cccc(Oc2c(C=O)c3ccccc3n2C)c1	KCNQ2 block -6.5

Source: PubChem (Johns Hopkins Ion Channel Center)
